The supplement of paper PMC11732987, “Enantioselective OTUD7B fragment discovery through chemoproteomics screening and high-throughput optimisation” (Communications Chemistry, 2025)

Experiments:
Assay in all cases: log2 ratio of Biotin-Ahx-Ub-VS probe labelling (fragment/DMSO); higher = less target engagement (more negative = stronger competition), active = hit call of the paper (q ≤ 0.05, log2 ratio ≤ -1)
Conditions in all cases: compound concentration: 200 uM; treatment time: 3 h
ALG13 = target: T1, ALG13 (UniProt Q9NP73)
T1 sequence (whole entry): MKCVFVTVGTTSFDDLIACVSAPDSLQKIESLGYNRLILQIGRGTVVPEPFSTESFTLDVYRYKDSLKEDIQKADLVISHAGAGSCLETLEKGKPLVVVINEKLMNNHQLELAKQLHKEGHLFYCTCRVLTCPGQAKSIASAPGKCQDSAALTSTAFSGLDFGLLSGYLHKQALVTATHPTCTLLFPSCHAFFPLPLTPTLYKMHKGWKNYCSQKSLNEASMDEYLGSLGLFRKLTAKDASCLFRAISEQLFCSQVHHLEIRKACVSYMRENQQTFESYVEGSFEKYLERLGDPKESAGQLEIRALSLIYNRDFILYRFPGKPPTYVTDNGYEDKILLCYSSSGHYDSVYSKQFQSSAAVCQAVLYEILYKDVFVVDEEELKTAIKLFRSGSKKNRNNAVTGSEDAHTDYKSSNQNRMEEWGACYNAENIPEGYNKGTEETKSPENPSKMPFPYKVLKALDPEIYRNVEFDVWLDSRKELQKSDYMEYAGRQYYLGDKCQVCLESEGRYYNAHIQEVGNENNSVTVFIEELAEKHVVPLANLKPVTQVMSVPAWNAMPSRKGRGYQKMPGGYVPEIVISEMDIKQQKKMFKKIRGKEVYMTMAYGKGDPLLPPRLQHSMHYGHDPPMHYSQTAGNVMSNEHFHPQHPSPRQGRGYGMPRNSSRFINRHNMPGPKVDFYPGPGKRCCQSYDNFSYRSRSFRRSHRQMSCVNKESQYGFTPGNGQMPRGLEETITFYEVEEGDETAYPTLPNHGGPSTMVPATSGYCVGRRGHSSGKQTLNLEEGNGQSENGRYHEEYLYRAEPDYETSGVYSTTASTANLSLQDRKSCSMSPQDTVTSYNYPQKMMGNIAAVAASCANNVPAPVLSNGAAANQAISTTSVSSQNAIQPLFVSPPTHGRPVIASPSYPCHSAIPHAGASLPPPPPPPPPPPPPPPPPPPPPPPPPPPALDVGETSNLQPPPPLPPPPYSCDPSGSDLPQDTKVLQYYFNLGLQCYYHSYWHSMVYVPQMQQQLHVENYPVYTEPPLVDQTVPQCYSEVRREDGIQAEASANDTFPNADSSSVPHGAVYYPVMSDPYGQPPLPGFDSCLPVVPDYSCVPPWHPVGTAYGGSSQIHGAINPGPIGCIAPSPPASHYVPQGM
In short: (§1)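 Fragment (200 µM) or vehicle was incubated for 3 h with triplicate HEK293T lysate samples of 495 µg, which were then treated with Biotin-Ahx-Ub-VS at 0.5 µM final for 1 h. Labelled DUBs were enriched on NeutrAvidin, digested with LysC and trypsin, and analysed by diaPASEF LC-MS/MS. Values are average log2 fragment/vehicle ratios from an unpaired t-test on global-median-normalised Spectronaut label-free quantities, using proteins with ≥2 unique peptides.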

ATXN3 = ATXN3 (UniProt P54252)
Chain of ATXN3 (P54252 whole entry): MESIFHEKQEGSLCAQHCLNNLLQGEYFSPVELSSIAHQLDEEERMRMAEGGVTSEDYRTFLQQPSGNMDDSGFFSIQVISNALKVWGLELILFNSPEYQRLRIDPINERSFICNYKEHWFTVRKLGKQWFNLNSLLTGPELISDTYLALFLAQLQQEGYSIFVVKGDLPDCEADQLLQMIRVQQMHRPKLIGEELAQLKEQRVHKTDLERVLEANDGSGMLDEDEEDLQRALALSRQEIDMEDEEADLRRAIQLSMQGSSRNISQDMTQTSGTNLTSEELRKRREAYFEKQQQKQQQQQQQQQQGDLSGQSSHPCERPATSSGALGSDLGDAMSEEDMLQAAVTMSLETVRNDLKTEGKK
In short: as §1

BAP1 = target: T2, BAP1 (UniProt Q92560)
T2 sequence (whole entry): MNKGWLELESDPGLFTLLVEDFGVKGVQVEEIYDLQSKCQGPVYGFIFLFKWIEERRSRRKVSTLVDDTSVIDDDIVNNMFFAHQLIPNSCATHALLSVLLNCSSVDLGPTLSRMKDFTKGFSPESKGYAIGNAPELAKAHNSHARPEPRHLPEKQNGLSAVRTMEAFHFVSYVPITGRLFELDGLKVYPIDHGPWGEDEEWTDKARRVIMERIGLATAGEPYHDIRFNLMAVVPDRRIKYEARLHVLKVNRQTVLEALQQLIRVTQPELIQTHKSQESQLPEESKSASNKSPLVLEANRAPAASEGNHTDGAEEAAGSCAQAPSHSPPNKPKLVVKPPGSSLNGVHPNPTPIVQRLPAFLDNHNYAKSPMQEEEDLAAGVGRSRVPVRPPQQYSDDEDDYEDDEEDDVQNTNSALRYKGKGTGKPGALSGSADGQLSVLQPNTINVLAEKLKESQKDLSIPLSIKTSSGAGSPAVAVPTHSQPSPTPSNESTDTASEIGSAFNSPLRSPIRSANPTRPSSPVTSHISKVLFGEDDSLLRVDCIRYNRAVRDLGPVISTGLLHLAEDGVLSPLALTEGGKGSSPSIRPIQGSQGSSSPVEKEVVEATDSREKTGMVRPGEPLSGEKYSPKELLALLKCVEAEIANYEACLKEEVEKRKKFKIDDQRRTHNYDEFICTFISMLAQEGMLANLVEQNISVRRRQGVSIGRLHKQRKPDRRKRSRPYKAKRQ
In short: as §1

EIF3F = EIF3F (UniProt O00303)
Chain of EIF3F (O00303 whole entry): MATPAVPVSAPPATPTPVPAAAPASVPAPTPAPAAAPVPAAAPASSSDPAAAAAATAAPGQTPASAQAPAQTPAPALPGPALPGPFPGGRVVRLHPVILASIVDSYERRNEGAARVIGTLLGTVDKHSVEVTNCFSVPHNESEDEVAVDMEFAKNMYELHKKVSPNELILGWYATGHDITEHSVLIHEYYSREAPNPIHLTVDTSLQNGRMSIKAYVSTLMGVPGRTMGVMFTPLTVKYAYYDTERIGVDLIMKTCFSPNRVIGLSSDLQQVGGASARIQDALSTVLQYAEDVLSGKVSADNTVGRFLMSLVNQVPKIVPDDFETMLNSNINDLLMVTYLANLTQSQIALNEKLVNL
In short: as §1

EIF3H = EIF3H (UniProt O15372)
Chain of EIF3H (O15372 whole entry): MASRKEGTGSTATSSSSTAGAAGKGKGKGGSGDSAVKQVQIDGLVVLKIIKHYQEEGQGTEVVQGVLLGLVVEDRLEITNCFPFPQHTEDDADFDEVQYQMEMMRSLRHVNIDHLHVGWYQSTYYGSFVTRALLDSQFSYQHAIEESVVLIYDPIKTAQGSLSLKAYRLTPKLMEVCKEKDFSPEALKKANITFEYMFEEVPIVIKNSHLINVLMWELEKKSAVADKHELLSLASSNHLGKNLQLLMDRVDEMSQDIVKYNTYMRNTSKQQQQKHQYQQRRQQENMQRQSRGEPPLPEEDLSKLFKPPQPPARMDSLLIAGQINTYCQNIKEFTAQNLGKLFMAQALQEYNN
In short: as §1

FAM105A = target: T3, FAM105A (UniProt Q9NUU6)
T3 sequence (whole entry): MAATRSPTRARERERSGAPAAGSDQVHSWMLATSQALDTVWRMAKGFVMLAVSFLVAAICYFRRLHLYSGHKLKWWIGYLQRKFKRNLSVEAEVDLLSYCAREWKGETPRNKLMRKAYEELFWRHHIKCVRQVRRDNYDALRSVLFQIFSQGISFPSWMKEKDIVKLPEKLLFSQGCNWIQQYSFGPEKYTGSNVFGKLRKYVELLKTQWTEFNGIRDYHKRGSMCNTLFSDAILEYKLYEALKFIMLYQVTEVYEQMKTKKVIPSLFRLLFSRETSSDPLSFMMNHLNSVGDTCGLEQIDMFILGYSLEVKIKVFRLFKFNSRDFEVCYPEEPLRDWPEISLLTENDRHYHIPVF
In short: as §1

OTUB1 = OTUB1 (UniProt Q96FW1)
Chain of OTUB1 (Q96FW1 whole entry): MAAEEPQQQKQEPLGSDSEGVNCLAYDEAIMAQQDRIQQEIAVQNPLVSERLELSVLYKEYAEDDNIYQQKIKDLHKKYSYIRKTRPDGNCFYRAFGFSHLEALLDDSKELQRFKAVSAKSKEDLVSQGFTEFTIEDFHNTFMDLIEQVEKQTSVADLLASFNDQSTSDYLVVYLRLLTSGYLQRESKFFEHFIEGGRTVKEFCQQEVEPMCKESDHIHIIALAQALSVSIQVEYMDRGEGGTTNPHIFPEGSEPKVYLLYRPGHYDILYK
In short: as §1

OTUD4 = target: T4, OTUD4 (UniProt Q01804)
T4 sequence (whole entry): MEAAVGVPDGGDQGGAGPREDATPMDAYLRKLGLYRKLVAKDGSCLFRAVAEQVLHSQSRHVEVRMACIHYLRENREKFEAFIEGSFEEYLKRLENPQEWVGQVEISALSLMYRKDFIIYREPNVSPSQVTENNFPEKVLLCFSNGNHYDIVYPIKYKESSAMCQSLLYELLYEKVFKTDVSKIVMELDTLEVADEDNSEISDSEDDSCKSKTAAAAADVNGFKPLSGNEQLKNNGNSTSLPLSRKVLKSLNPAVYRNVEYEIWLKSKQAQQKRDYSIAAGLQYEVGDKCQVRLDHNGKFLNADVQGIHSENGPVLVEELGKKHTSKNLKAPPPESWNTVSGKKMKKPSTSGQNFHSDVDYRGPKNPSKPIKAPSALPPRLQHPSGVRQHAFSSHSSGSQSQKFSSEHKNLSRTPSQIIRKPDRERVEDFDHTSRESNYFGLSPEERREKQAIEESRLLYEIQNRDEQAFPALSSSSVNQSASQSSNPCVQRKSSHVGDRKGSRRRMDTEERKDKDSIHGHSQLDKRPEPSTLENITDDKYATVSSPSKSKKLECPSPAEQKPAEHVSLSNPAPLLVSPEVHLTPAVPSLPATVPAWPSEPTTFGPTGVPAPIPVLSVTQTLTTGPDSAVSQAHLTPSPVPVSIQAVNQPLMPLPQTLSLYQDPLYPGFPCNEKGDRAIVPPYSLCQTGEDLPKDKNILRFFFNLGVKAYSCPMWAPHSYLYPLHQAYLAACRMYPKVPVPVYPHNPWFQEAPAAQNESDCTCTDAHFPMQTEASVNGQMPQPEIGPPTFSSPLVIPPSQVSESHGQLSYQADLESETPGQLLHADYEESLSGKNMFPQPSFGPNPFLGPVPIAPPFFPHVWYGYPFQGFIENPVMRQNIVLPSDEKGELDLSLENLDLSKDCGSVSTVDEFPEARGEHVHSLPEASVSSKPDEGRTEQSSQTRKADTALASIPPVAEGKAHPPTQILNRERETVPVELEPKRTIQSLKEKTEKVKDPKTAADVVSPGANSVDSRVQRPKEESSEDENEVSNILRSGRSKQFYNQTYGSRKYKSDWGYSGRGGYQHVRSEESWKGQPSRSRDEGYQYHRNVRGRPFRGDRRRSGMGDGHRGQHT
In short: as §1

OTUD5 = target: T5, OTUD5 (UniProt Q96G74)
T5 sequence (whole entry): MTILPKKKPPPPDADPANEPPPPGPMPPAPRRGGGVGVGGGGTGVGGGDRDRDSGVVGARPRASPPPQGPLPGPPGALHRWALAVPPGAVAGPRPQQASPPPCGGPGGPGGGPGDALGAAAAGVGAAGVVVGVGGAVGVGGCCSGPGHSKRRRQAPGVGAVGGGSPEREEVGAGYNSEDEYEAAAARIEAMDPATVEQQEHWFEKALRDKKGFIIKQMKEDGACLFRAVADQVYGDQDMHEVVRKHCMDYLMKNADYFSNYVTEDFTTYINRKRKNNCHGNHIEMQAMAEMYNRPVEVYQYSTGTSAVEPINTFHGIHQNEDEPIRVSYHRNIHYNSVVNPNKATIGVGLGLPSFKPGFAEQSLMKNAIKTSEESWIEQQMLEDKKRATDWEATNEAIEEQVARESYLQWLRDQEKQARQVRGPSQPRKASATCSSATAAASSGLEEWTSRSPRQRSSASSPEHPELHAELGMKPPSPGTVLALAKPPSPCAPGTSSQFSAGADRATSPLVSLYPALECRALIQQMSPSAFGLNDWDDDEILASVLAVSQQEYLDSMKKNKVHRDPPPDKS
In short: as §1

Measured: log2 ratio of Biotin-Ahx-Ub-VS probe labelling

O=C(CCl)N1CCC(C(O)c2ccc(F)cc2)CC1 (stereo not drawn)
inactive: ALG13 0.00454 | ATXN3 -0.475 | BAP1 -0.334 | EIF3F -0.0081 | EIF3H 0.17 | FAM105A -0.0782 | OTUB1 -0.215 | OTUD4 -0.0305 | OTUD5 -0.189

O=C(CCl)N1CCN(C(=O)Nc2ccccc2)CC1
inactive: ALG13 0.164 | ATXN3 -0.281 | BAP1 -0.529 | EIF3F 0.181 | EIF3H 0.232 | FAM105A 0.233 | OTUB1 0.155 | OTUD4 0.0219 | OTUD5 -0.224
